# Experimental data: the supplement of paper PMC12636033
# ± gives the standard deviation of the averaged measurements. In all, about 33,000 sequences were measured (“E-score (rank enrichment, -0.5 to 0.5)”: median about -0.0028, highest 2% from about 0.23 on). The sample holds the highest values, similar sequences and a random draw of the others, so the mix is not that of the screen.
# System: 2Sb-muMax20 (muMax20 with two 1,3-bis(methyl)benzene Cys staples, A13C/A17C and Q88C/A92C, C-terminal Lys)
# Assay: PBM 8-mer E-score (E-score (rank enrichment, -0.5 to 0.5)); higher = stronger preferential binding
# Protocol: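 Protein binding microarray (universal PBM chip covering all 10-mers in fixed probe flanks) with chemically synthesized human Max(13-93) bHLH-LZ analogs (not full-length Max) bearing noncanonical residues (hArg, Tha, Aib, Nle at 65) and aromatic Cys staples. Read-out per 8-mer (and its reverse complement): E-score (rank-based enrichment, -0.5 to 0.5) and Z-score of median probe intensity.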
row,Sequence,PBM 8-mer E-score
1,ATTCAGAG,-0.21 ± 0.046
2,AAACATAC,0.199 ± 0.015
3,AGGGCGGC,-0.161 ± 0.057
4,ATCACAAA,0.187 ± 0.032
5,AAGTTCGG,-0.224 ± 0.029
6,AAAACATA,0.1684 ± 0.0003
7,ACCCCAAT,0.344 ± 0.025
8,CGGCGTGA,-0.113 ± 0.017
9,CCGATTGA,-0.00849 ± 0.0099
10,ACGTGAAC,0.0297 ± 0.012
11,AAATAGTA,0.175 ± 0.0028
12,GCGGCGAC,-0.148 ± 0.0016
13,GGGCGGGA,0.3 ± 0.018
14,AAAGAATG,0.0117 ± 0.014
15,TCTAGTCA,0.105 ± 0.035
16,GCCCCGCC,0.233 ± 0.12
17,GCCCACCC,0.359 ± 0.045
18,ACTGGTGC,-0.0379 ± 0.026
19,GCTGCACA,-0.179 ± 0.029
20,GAGTTCCA,-0.117 ± 0.052
21,GCTAGGTA,-0.0432 ± 0.18
22,CATTGTAC,0.238 ± 0.031

row,Sequence,PBM 8-mer E-score
1,CAACTCAG,-0.162 ± 0.038
2,TAATGCTA,0.231 ± 0.044
3,GGTGGGTA,0.282 ± 0.063
4,CATTGGGG,0.255 ± 0.038
5,GCCGCCCA,-0.145 ± 0.07
6,CCGATCGC,0.0847 ± 0.035
7,CATATCCG,0.0256 ± 0.071
8,AGTTAATC,0.0432 ± 0.046
9,CTATTTTA,0.193 ± 0.048
10,TCACGTGA,0.439 ± 0.033
11,ATTAATAA,0.177 ± 0.038
12,AGGGAAAG,0.06 ± 0.037
13,CCTCCGTC,0.0056 ± 0.021
14,ATATGGGA,0.13 ± 0.017
15,AGACAATA,0.242 ± 0.082
16,AATTAGTA,0.281 ± 0.031
17,GTTTTGCA,0.0867 ± 0.05
18,GGAACACC,-0.18 ± 0.026
19,CCTTATTC,-0.00564 ± 0.062
20,AGTATATA,0.334 ± 0.041
21,ACCTGTGA,-0.138 ± 0.064
22,CCAATCTC,0.256 ± 0.024

row,Sequence,PBM 8-mer E-score
1,CAGGACCA,-0.196 ± 0.036
2,CTGCATTC,0.0548 ± 0.014
3,AAACAAAT,0.262 ± 0.056
4,CATTGCTA,0.102 ± 0.021
5,ACGTTATG,0.2695 ± 0.0015
6,ATTGTAGC,-0.106 ± 0.0083
7,AACGAGTG,-0.131 ± 0.02
8,CCTGACCC,-0.146 ± 0.077
9,CTCAAGTC,0.0478 ± 0.02
10,ATATAACC,0.16 ± 0.041
11,CACATGCG,0.124 ± 0.051
12,CAATCTAA,0.0541 ± 0.078
13,GTTTTGTA,0.279 ± 0.035
14,AATCCCAT,0.185 ± 0.057
15,CACCAGAA,-0.00913 ± 0.061
16,ACGTGTAC,0.147 ± 0.019
17,ACTGGCGA,-0.0221 ± 0.033
18,CCTATCGA,0.15 ± 0.023
19,ATACAAAT,0.148 ± 0.12
20,GCCACAAA,0.0853 ± 0.099
21,GGCGCAAC,-0.0786 ± 0.013
22,ATTGAAGC,0.00997 ± 0.0075

row,Sequence,PBM 8-mer E-score
1,CAAGGGGA,0.24 ± 0.015
2,AATGATAA,0.0436 ± 0.05
3,ATGAGGGC,0.0989 ± 0.0016
4,GATTATTA,0.1 ± 0.071
5,CTTGGCGC,-0.0178 ± 0.027
6,GCACACAC,-0.0369 ± 0.062
7,GTCCATTA,0.107 ± 0.015
8,CGACACAA,-0.0479 ± 0.0084
9,ATTAATGC,0.147 ± 0.069
10,ACTGTTCT,0.114 ± 0.014
11,CAGACGTA,-0.0519 ± 0.083
12,AATGCTTG,-0.00273 ± 0.049
13,ACAGCAAG,0.24 ± 0.03
14,CTGTCTCC,-0.098 ± 0.04
15,TGGAATAA,0.0314 ± 0.022
16,AGAAGTAA,0.141 ± 0.011
17,CCTATGAG,-0.157 ± 0.032
18,CTCGCGAA,-0.117 ± 0.028
19,CTCGTATC,0.0723 ± 0.026
20,ACATACAT,0.273 ± 0.025
